Experimental findings from the emibetuzumab library of Makowski et al. (2022) are described below.

The list shows a part of the results. How many sequences the whole screen found active is unknown.

First the molecules themselves.
B1: VH:VL chains; a variant is named by its letters at X, in order (parent)
chain 1: QVQLVQSGAEVKKPGASVKVSCKASGYTFTDYXMHWVRQAPGQGLEWMGXVNPNXXXTTYNQKFEGRVTMTTDTSTSTAYMELRSLRSDDTAVYYCARXNXLDXWGQGTTVTVSS
chain 2: DIQMTQSPSSLSASVGDRVTITCSVSSSVSSIYLHWYQQKPGKAPKLLIYSTSNLASGVPSRFSGSGSGTDFTLTISSLQPEDFATYYCQVYSGYPLTFGGGTKVEIK

In this assay the parent is B1. Briefly: yeast display scFab, FACS + sequencing. The settings on record: with MET. In short, it runs like this:
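For FACS, yeast displaying a heavy-chain CDR mutant scFab library were labelled with 1 nM HGFR-Fc and anti-Myc (PBSB, 1% milk, 3 h, room temperature), and the top 50% antigen-positive cells were gated. Input and round-3 sorted populations were deep sequenced in two replicates. The binding call was positive for sequences occurring in both antigen-positive samples and negative for sequences occurring only in input.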
On to YKGRGFSD, for which the antigen binding call is recorded as “no binding”.

Regarding YRGRGFSD, the antigen binding call is “binds”.

Take YTEKTFSD: the antigen binding call is “no binding”.

DTTGSDVY: the antigen binding call is recorded as “no binding”.

On to ATGRAAGD, for which the antigen binding call is on record as “no binding”.

FRTEGSAD: the antigen binding call is “binds”.

On to FRTGGSAD, for which the antigen binding call is on record as “binds”.

As for FETGGYVY, the antigen binding call was “no binding”.

For the variant SEARSSSV, the antigen binding call is reported as “no binding”.

On to YATEGVWV, for which the antigen binding call was “no binding”.

In the case of DARGGSSV, the antigen binding call is given as “no binding”.

Consider AEREADWV, for which the antigen binding call was “no binding”.

In the case of VETGNDVA, the antigen binding call was “no binding”.

As for YRGGDYGA, the antigen binding call was “no binding”.

Regarding YRGKDSGA, the antigen binding call is given as “binds”.

As to YRGKDSGS, the antigen binding call is “binds”.

On to YRGKDAGA, for which the antigen binding call is recorded as “binds”.

With VRGKGSSS, the antigen binding call is recorded as “binds”.

Regarding VRAGDDSD, the antigen binding call is reported as “no binding”.

Turning to VTGGDSSD, the antigen binding call is “no binding”.

As for VRRGDSSD, the antigen binding call was “binds”.

Turning to VAGTGSSD, the antigen binding call was “no binding”.

Consider VRGKGSSD, for which the antigen binding call was “binds”.

With VTGTGSSD, the antigen binding call was “no binding”.

Consider VEGGGSSS, for which the antigen binding call is “no binding”.

On to VRKKGVSS, for which the antigen binding call is recorded as “no binding”.

In the case of VRTADDGA, the antigen binding call was “no binding”.

Regarding VAATADVA, the antigen binding call is given as “no binding”.

With YKKTGYWV, the antigen binding call is recorded as “no binding”.

Turning to YKGEGDLV, the antigen binding call is listed as “no binding”.

With YKGRGYLV, the antigen binding call is given as “binds”.

With YKEGAYAD, the antigen binding call was “no binding”.

YKGRGSLV: the antigen binding call is given as “binds”.

Turning to YKGRGYAV, the antigen binding call is “binds”.

Take YKGEGYGV: the antigen binding call is recorded as “no binding”.

Consider YKETGYAV, for which the antigen binding call is on record as “binds”.

YGGRGYAV: the antigen binding call is “no binding”.

For DAARGDSA, the antigen binding call is recorded as “no binding”.

With AKGGGDVV, the antigen binding call was “no binding”.

Regarding YAEEGVGY, the antigen binding call is recorded as “no binding”.

On to YRARGVGA, for which the antigen binding call is “binds”.

With YRARGFGA, the antigen binding call is listed as “no binding”.

On to YRARGAVA, for which the antigen binding call is “binds”.

Consider YRARGAGA, for which the antigen binding call is listed as “binds”.

For the variant SEARSSSY, the antigen binding call is “no binding”.

Take VEEEGAGV: the antigen binding call is listed as “no binding”.

Regarding DTTKSDGV, the antigen binding call is reported as “no binding”.

Regarding SEARSAWA, the antigen binding call is given as “no binding”.

Turning to YRARSAVA, the antigen binding call was “binds”.

For YRERSSVA, the antigen binding call was “binds”.

In the case of SEARSAVA, the antigen binding call is “no binding”.

As to YRARSSVA, the antigen binding call was “binds”.

As for DRARTFVA, the antigen binding call is given as “no binding”.

YRARSAWA: the antigen binding call is “binds”.

Regarding AEERASAF, the antigen binding call was “no binding”.

On to VAGTGAVV, for which the antigen binding call is reported as “no binding”.

In the case of VAEKGDLS, the antigen binding call was “no binding”.

As for VTTKSDLA, the antigen binding call was “no binding”.

SAGKDDLA: the antigen binding call was “no binding”.

As to DEGGTDVY, the antigen binding call is “no binding”.

For the variant YRARGSVF, the antigen binding call was “binds”.

For the variant YTARGVSF, the antigen binding call is reported as “no binding”.

In the case of YRARGSLF, the antigen binding call is “binds”.

Consider FGAATDGV, for which the antigen binding call was “no binding”.

In the case of DTREGDGA, the antigen binding call was “no binding”.

As to FAGRDAVV, the antigen binding call is listed as “no binding”.

Turning to DGGKNAGD, the antigen binding call is “no binding”.

As to DARGGSSY, the antigen binding call is reported as “no binding”.

On to YKRGGSSY, for which the antigen binding call was “binds”.

Turning to YKKESDSY, the antigen binding call is recorded as “no binding”.

As to FKRRDSVY, the antigen binding call was “no binding”.

FKRGSSSY: the antigen binding call is “binds”.

For FKARDSSA, the antigen binding call is given as “no binding”.

With YKRGSSSY, the antigen binding call was “binds”.

As for VERGGDSY, the antigen binding call is recorded as “no binding”.

Turning to YERRDVLY, the antigen binding call is “no binding”.

With YRKKSVGA, the antigen binding call is “no binding”.

For the variant YREGGDGA, the antigen binding call is given as “no binding”.

Take YRRGSVGA: the antigen binding call is “binds”.

With YRRGGVGA, the antigen binding call is “binds”.

For YEKGGDGA, the antigen binding call is “no binding”.

YRRGGDGA: the antigen binding call is reported as “binds”.

YRTEDVGA: the antigen binding call is listed as “no binding”.

Regarding YARRDVGA, the antigen binding call is given as “no binding”.

As to AGGENDGD, the antigen binding call is recorded as “no binding”.

In the case of SGTKGYWD, the antigen binding call is recorded as “no binding”.

With DTKAAAGD, the antigen binding call was “no binding”.

As to VEGGGDGV, the antigen binding call is given as “no binding”.

Turning to YRGRSSSV, the antigen binding call was “binds”.

For the variant DAGGASSV, the antigen binding call is given as “no binding”.

YRGRSASV: the antigen binding call is given as “binds”.

Turning to YTGTSSSV, the antigen binding call was “no binding”.

On to ARGRSDAV, for which the antigen binding call was “no binding”.

Turning to FARETFGV, the antigen binding call is reported as “no binding”.

Consider VETEGDWY, for which the antigen binding call was “no binding”.

For YGRRGFSV, the antigen binding call is “no binding”.

In the case of YRRRGDGV, the antigen binding call is “binds”.

On to YRRRGSGV, for which the antigen binding call is listed as “binds”.

YREEGDGV: the antigen binding call was “no binding”.

YRRRGVGV: the antigen binding call is reported as “binds”.

In the case of YRRRGASV, the antigen binding call is on record as “binds”.

Turning to YARRGSGV, the antigen binding call is reported as “no binding”.

Take VETRSDVA: the antigen binding call was “no binding”.

Regarding VTGTSDLY, the antigen binding call is on record as “no binding”.

For VTAGDDVY, the antigen binding call is reported as “no binding”.
